Assay outcomes: PubChem, several laboratories
Rows were chosen to be rich in hits. Some 3.5% of all compounds tested hit in one or more screens of this group.
14-3-3 Bad inh = inhibitors of 14-3-3 zeta/Bad binding, primary screen, biochemical, TR-FRET, bovine 14-3-3 zeta. TR-FRET 14-3-3zeta/Dy647-pBad peptide displacement, 1 h. inhibition, % at 21.7 µM. 220,000 compounds, 0.71% hits. AID 781, 2007;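 active = inhibition above about 70%, limit read from the data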;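 also: 0% = full 14-3-3 plus peptide FRET controls and 100% = background without 14-3-3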
Hck Nef HTS = inhibitors of Nef-activated human Hck kinase, primary screen, biochemical, Z-Lyte FRET, 384-well, Hck-YEEI | Tyrosine-protein kinase HCK (Homo sapiens), P08631 | Recombinant Hck-YEEI plus Nef, Z-Lyte FRET kinase assay | inhibition, % at 20 µM | 220,000 compounds, 0.68% hits;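 active = Hck-Nef kinase inhibition above about 50%, limit read from the data; inactive = inhibition below that limit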;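 also: 0% = DMSO with Hck plus Nef and 100% = Hck alone without Nef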
eIF4E-4G inh = eIF4E–eIF4G protein interaction inhibitors, primary screen, biochemical, uHTS, TR-FRET, eIF4GI fragment; Eukaryotic translation initiation factor 4E (Mus musculus) + Eukaryotic translation …; TR-FRET eIF4E-eIF4GI(517-606) binding, 2 h; inhibition, % at 21.7 µM; 220,000 compounds, 0.37% hits; AID 782, 2007;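 active = inhibition above about 30%, limit read from the data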;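 also: 0% = full FRET control wells and 100% = background wells lacking eIF4GI fragment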
Mcl1-Noxa inh = Mcl-1/Noxa binding inhibitors, primary screen, biochemical, TR-FRET, 1536-well; inhibition, % at 21.7 µM; 220,000 compounds, 1.5% hits; TR-FRET Mcl-1/Noxa peptide binding, 2 h; AID 1022, 2008;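 active = compounds that cut the protein-peptide binding signal by more than 50% relative to plate controls in a single-dose test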;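 also: His-tagged Mcl-1 with rhodamine Noxa BH3 peptide and terbium anti-His antibody; 0% = Mcl-1 plus Noxa peptide wells and 100% = peptide-only wells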
Mcl-1 Bim block = inhibitors of Bim peptide binding to Mcl-1, primary screen, biochemical, bead-based flow cytometry, multiplex | Bim peptide-Mcl-1 binding | Induced myeloid leukemia cell differentiation protein Mcl-1 (Homo sapiens), Q07820 | AID 1009, 2008 | 190,000 compounds, 0.1% hits | inhibition, % at 10 µM; in the data active = inhibition above about 40%;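 also: 0% = no compound tracer wells and 100% = peptide blocker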
Mcl1 Bid PPI = Mcl-1/Bid binding inhibitors, primary screen, biochemical, TR-FRET, 1536-well; Induced myeloid leukemia cell differentiation protein Mcl-1 (Homo sapiens), Q07820; 220,000 compounds, 0.97% hits; AID 1021, 2008; TR-FRET Mcl-1/Bid-Dy647 peptide binding; inhibition, % at 21.7 µM;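 active = compounds that cut the binding signal by more than half at the single screening dose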;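 also: His-tagged Mcl-1 with europium anti-His antibody binding Bid BH3 peptide; 0% = Mcl-1 plus peptide wells and 100% = peptide-only wells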
Hck-Nef confirm = retest of Hck:Nef kinase inhibitor hits, confirmation, biochemical, Z-Lyte FRET, 384-well, p-Tyr peptide counterscreen; calls only at 10 µM; shares compounds with Hck Nef HTS; Recombinant Hck-YEEI:Nef, Z-Lyte FRET kinase assay; 1,300 compounds, 28% hits; AID 463188, 2010;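 active = average inhibition of at least 50%, with Z-scores no higher than 3 in both the phospho-tyrosine peptide and fluorescence counterscreens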
Numbers without * were called inactive; [ ] = dose if it differs, or a comment.

How did O=C1OC(/C=C/c2ccccc2)=NC/1=C\c1cccnc1 do in these assays?
14-3-3 Bad inh: 0.1; Hck Nef HTS: 81.9*; eIF4E-4G inh: 1.5; Mcl1-Noxa inh: 12.3; Mcl-1 Bim block: -3.0; Mcl1 Bid PPI: 11.2; Hck-Nef confirm: active

Results for CC(=O)N(C(C)=O)c1ncnc2c1c(-c1ccc(Cl)cc1)nn2C(C)(C)C ?
14-3-3 Bad inh: -1.9; Hck Nef HTS: 73.5*; eIF4E-4G inh: -5.5; Mcl1-Noxa inh: 6.4; Mcl-1 Bim block: 0.0; Mcl1 Bid PPI: -16.1; Hck-Nef confirm: inactive

What do the screens show for `CCCCNC(=S)Nc1ccc(OC)nc1`?
14-3-3 Bad inh: -9.4; Hck Nef HTS: 21.1; eIF4E-4G inh: -4.5; Mcl1-Noxa inh: 3.8; Mcl-1 Bim block: -2.0; Mcl1 Bid PPI: -40.6

What do the screens show for `Cc1ccccc1C(=O)Nc1nc(-c2cccnc2)cs1`?
14-3-3 Bad inh: 14.0; Hck Nef HTS: 51.2*; eIF4E-4G inh: 14.2; Mcl1-Noxa inh: 74.9*; Mcl1 Bid PPI: 17.9; Hck-Nef confirm: active

What do the screens show for `O=C(Nc1ccccc1)C(=O)Nc1ccccn1`?
14-3-3 Bad inh: -5.5; Hck Nef HTS: 2.4; eIF4E-4G inh: 11.6; Mcl-1 Bim block: -8.0; Mcl1 Bid PPI: -9.2

How did Cc1ccccc1-c1nnc(NC(=O)CSc2nc3ccccc3s2)s1 do in these assays?
14-3-3 Bad inh: 14.0; Hck Nef HTS: -2.2; eIF4E-4G inh: 7.6; Mcl1-Noxa inh: -9.5; Mcl-1 Bim block: 1.0; Mcl1 Bid PPI: 0.4

What do the screens show for `COc1ccc(/C=C(\C#N)C(=O)Nc2ccc3[nH]c(=O)[nH]c3c2)cc1`?
14-3-3 Bad inh: 9.1; Hck Nef HTS: 70.5*; eIF4E-4G inh: -2.0; Mcl1-Noxa inh: 46.3; Mcl1 Bid PPI: -61.5; Hck-Nef confirm: inactive

What do the screens show for `CCn1ccnc1CN(C)C(=O)CCc1nnc(CCCc2ccccc2)o1`?
14-3-3 Bad inh: -4.2; Hck Nef HTS: 22.1; eIF4E-4G inh: -2.1; Mcl1-Noxa inh: 5.3; Mcl-1 Bim block: 0.0; Mcl1 Bid PPI: -31.7

How did COc1ccc(-n2c(Cc3cccn3C)nnc2SCC(=O)Nc2cccc(F)c2)cc1 do in these assays?
14-3-3 Bad inh: 6.3; Hck Nef HTS: -4.3; eIF4E-4G inh: 62.2*[fluorescence artefact?]; Mcl1-Noxa inh: 2.3; Mcl-1 Bim block: 0.0; Mcl1 Bid PPI: -28.4

What do the screens show for `Cc1nc(-c2ccccc2)sc1C(=O)CSc1ccc(Cl)cc1`?
14-3-3 Bad inh: -1.9; Hck Nef HTS: 0.7; eIF4E-4G inh: -10.5; Mcl1-Noxa inh: 64.2*; Mcl-1 Bim block: -3.0; Mcl1 Bid PPI: 4.2

Results for O=C1NN(c2ccccc2)C(=O)/C1=C\c1coc2ccc(O)cc2c1=O ?
14-3-3 Bad inh: 15.6; Hck Nef HTS: 71.1*; eIF4E-4G inh: 6.6; Mcl1-Noxa inh: 43.2; Mcl1 Bid PPI: -96.3; Hck-Nef confirm: active

How did CCCCn1c(=O)[nH]c(=O)c2c1nc(-c1ccc3ccccc3c1)n2CC do in these assays?
14-3-3 Bad inh: -0.3; Hck Nef HTS: 20.4; eIF4E-4G inh: -1.0; Mcl1-Noxa inh: 8.9; Mcl-1 Bim block: 8.0; Mcl1 Bid PPI: -13.9

Results for COc1cc2c(cc1OC)C1(CCCC1)CNC2c1cccc([N+](=O)[O-])c1 (stereo not drawn) ?
14-3-3 Bad inh: -0.9; Hck Nef HTS: 5.7; eIF4E-4G inh: 4.7; Mcl1-Noxa inh: 16.9; Mcl-1 Bim block: -4.0; Mcl1 Bid PPI: 0.0

Results for CCOC(=O)c1c(C)oc2c1c(CN1CCN(CCO)CC1)c(O)c1ccccc12 ?
14-3-3 Bad inh: 38.0; Hck Nef HTS: 21.5; eIF4E-4G inh: 3.8; Mcl1-Noxa inh: 95.0*; Mcl-1 Bim block: 0.0; Mcl1 Bid PPI: 56.1*

What do the screens show for `CC(C)(C)c1cc(-c2csc(Nc3ccccc3)[n+]2Cc2ccc(C(=O)O)cc2)cc(C(C)(C)C)c1O`?
14-3-3 Bad inh: 42.0; Hck Nef HTS: 76.3*; eIF4E-4G inh: 11.3; Mcl1-Noxa inh: 91.8*; Mcl1 Bid PPI: 88.0*; Hck-Nef confirm: inactive

What do the screens show for `N#Cc1c(-c2ccco2)nc(SCC(=O)Nc2cccc(Cl)c2)[nH]c1=O`?
14-3-3 Bad inh: -1.8; Hck Nef HTS: 56.2*; eIF4E-4G inh: 0.3; Mcl1-Noxa inh: 40.2; Mcl-1 Bim block: 1.0; Mcl1 Bid PPI: 18.9; Hck-Nef confirm: active

How did O=S(=O)(c1ccccc1)N1CCN(CC2CC3C=CC2C3)CC1 (stereo not drawn) do in these assays?
14-3-3 Bad inh: 5.5; Hck Nef HTS: -5.6; eIF4E-4G inh: -0.5; Mcl1-Noxa inh: 17.3; Mcl-1 Bim block: 0.0; Mcl1 Bid PPI: -3.6

Results for CN(C)c1ccc(NC(=O)c2ccc([N+](=O)[O-])cc2Cl)cc1 ?
14-3-3 Bad inh: -15.2; Hck Nef HTS: 5.7; eIF4E-4G inh: 15.5; Mcl1-Noxa inh: 74.0*; Mcl-1 Bim block: -4.0; Mcl1 Bid PPI: -19.1

Results for Cc1cc(NC(=O)c2ccc(F)cc2F)n(-c2nc3ccccc3[nH]2)n1 ?
14-3-3 Bad inh: 12.5; Hck Nef HTS: 2.6; eIF4E-4G inh: -8.4; Mcl1-Noxa inh: -6.8; Mcl-1 Bim block: 0.0; Mcl1 Bid PPI: -21.1

What do the screens show for `CC(C)(C)c1ccc(CS(=O)CC(O)CO)cc1` (stereo not drawn)?
14-3-3 Bad inh: 3.2; Hck Nef HTS: 6.4; eIF4E-4G inh: -0.2; Mcl1-Noxa inh: -2.7; Mcl-1 Bim block: -3.0; Mcl1 Bid PPI: -20.2

How did COc1ccc(CCN2C(=O)NC(NS(=O)(=O)c3ccc(N)cc3)(C(F)(F)F)C2=O)cc1OC (stereo not drawn) do in these assays?
14-3-3 Bad inh: -12.4; Hck Nef HTS: 2.6; eIF4E-4G inh: -7.0; Mcl1-Noxa inh: 20.5; Mcl-1 Bim block: 2.0; Mcl1 Bid PPI: -8.4

How did Cn1cc([N+](=O)[O-])c(C(=O)Nc2nccs2)n1 do in these assays?
14-3-3 Bad inh: -13.3; Hck Nef HTS: 20.8; eIF4E-4G inh: 0.6; Mcl1-Noxa inh: 4.5; Mcl-1 Bim block: 0.0; Mcl1 Bid PPI: -8.2

What do the screens show for `CC1(C)CC(=O)C2=C(C1)c1c(ccc3ccccc13)NC2c1cc([N+](=O)[O-])cc([N+](=O)[O-])c1O` (stereo not drawn)?
14-3-3 Bad inh: 2.6; Hck Nef HTS: 51.4*; eIF4E-4G inh: 0.7; Mcl1-Noxa inh: 46.2; Mcl-1 Bim block: -2.0; Mcl1 Bid PPI: 10.6; Hck-Nef confirm: active
